Values joined by “and” are separate entries in the source; they are usually repeats but may differ in a detail not shown here. Identical values can stand only once. Active and inactive are the calls of the source. Unless noted, how the calls were made is not given here.
Key:
[1] = P. berghei load reduction in hepatocytes – cell-based, HepG2, luciferase luminescence, HepG2 viability, primary screen (AID 624349; in the data active means parasite load remaining mostly below about 12%, no sharp cut-off; inactive means mostly above about 10%;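 further: 100% = mean of DMSO negative control wells on the same plate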); conditions: P. berghei liver stage in HepG2, luciferase luminescence, concentration not given here; parasite load remaining: stronger effect = lower value; viability: measured here: HepG2 viability without parasites
[2] = signal quenchers or enhancers, Cy5 substrate/SSB – biochemical, NIH Clinical Collection, E. coli SSB, artefact control for HCV NS3 helicase inhibitor project (AID 743268); conditions: Cy5-oligo bound E. coli SSB, fluorescence interference
[3] = system: Hepatitis C virus NS3 helicase; assay: blockers of NS3h binding to DNA – biochemical, fluorescence polarization, NIH Clinical Collection, primary screen (AID 743270); conditions: NS3 helicase binding to Cy5-dT15 DNA, stronger effect = higher value, concentration not given here
[4] = biological target: Single-stranded DNA-binding protein (Escherichia coli (strain K12)) (UniProt P0AGE0); assay: SSB-ssDNA binding inhibitors – biochemical, fluorescence polarization, NIH Clinical Collection, counter-screen for HCV NS3 helicase inhibitor project (AID 743271; in the data active means inhibition above about 28%); conditions: E. coli SSB-DNA binding, stronger effect = higher value, concentration not given here
[5] = compounds distorting NS3 helicase fluorescence signal – biochemical, NIH Clinical Collection, artefact control for HCV NS3 helicase inhibitor project (AID 743272); conditions: fluorescence interference counterscreen, HCV NS3 helicase assay; stronger effect = lower value;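 further: HCV NS3 helicase with a Cy5 labelled single stranded DNA probe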
[6] = system: Neuropilin-2 / VEGF-C interaction (human); assay: small molecules blocking Neuropilin-2/VEGF-C interaction – biochemical, microplate binding format, z-score (AID 743281); conditions: microplate NRP2/VEGF-C binding assay; stronger effect = lower value
[7] = Wnt pathway potentiators raising nuclear beta-catenin – imaging, WNT3A-conditioned medium, mouse C2C12, NPC library, primary screen (AID 1117326; in the data active means nuclear beta-catenin stimulation mostly above about 4.2%, no sharp cut-off; inactive means mostly below about 10%); conditions: stronger effect = higher value
[8] = stimulators of insulin release from INS-1E, primary screen, cell-based, 5 mM glucose, NPC library (AID 1117329;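 active means compound raises insulin release from rat beta cells at 5 mM glucose, no numeric limit stated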); conditions: rat INS-1E insulin secretion, at 10 µM, stronger effect = higher value
[9] = growth inhibition of GSK3B-pretreated HCT116 cells – cell-based, CellTiter-Glo, 0.2 to 20 µM (AID 1117336;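 active means compounds lowering colon cancer cell viability after pretreatment blocking the GSK3B kinase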); conditions: HCT116 viability after GSK3B inhibitor, at 20 µM, stronger effect = higher value
[10] = inhibition of endothelial tube formation, primary screen, imaging, VEGF stimulated, CD31 staining, tube area, NPC library (AID 1117340;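 active means compound that reduces growth-factor-driven endothelial tube area in a mixed cell culture, no cutoff stated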); conditions: VEGF-stimulated ADSC/ECFC co-culture, at 10 µM, stronger effect = higher value
[11] = GLP1 release stimulators, primary, NCI-H716, NPC library (AID 1117341;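 active means compound raises GLP1 secretion from the human gut endocrine cells, with no numeric limit stated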); conditions: NCI-H716 cells, at 10 µM, stronger effect = higher value
[12] = HCT116 colon cancer cell growth inhibition, primary screen, CellTiter-Glo luminescence, NPC library (AID 1117342;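 active means compounds that lower survival of HCT116 colon cancer cells in the luminescence readout, no numeric limit stated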); conditions: at 20 µM (top of the series)
[13] = reduced SW480 viability measured with CellTiter-Glo, NPC library, primary (AID 1117343;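 active means compounds that lower viability of the colon cancer cells in the luminescence readout, with no numeric limit stated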); conditions: CellTiter-Glo luminescence; at 20 µM (top of the series)
[14] = NPC library primary testing for decreased DLD-1 cell viability via CellTiter-Glo (AID 1117346;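 active means compounds that lower survival of DLD-1 colon cancer cells in the luminescence readout, no cutoff given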); conditions: DLD-1 viability, CellTiter-Glo luminescence; at 20 µM (top of the series)

SMILES | parasite load remaining [1] | viability [1] | fluorescence ratio [2] | inhibition [3] | inhibition [4] | fluorescence ratio [5] | outcome [6] | nuclear beta-catenin stimulation ([7]; at 10 µM) | nuclear beta-catenin stimulation ([7]; stimulation, at 2 µM) | insulin secretion stimulation [8] | viability decrease [9] | tube area decrease [10] | GLP1 secretion stimulation [11] | inhibition of viability [12] | viability decrease (inhibition) [13] | viability decrease (inhibition) [14] | z-score [6]
CN1CCN(c2c(F)cc3c(=O)c(C(=O)O)cn4c3c2SCC4)CC1 | 99.2% (inactive) and 24.3% (inactive) | 91.2% and 66% | 1.04 (inactive) | -4.36% (inactive) | -3.18% (inactive) | 0.99 (inactive) | inactive | 1.2% (inactive) | -0.2% | 0.05% (inactive) | 19.8% (inactive) | -3.6% (inactive) | 1.6% (inactive) | 7.2% (inactive) | -18.1% (inactive) | 0.6% (inactive) | 
CC(c1cc2ccccc2s1)N(O)C(N)=O (centres undefined) | 58.4% (inactive) and 101% (inactive) and 41.5% (inactive) | 101% and 79.1% and 102% | 1.02 (inactive) | 2.77% (inactive) | -0.87% (inactive) | 1.01 (inactive) |  | 0.1% (inactive) | 0.8% | -0.1% (inactive) | -6.5% (inactive) | -39.9% (inactive) | -1.4% (inactive) | -15.9% (inactive) | 9.4% (inactive) | -3.8% (inactive) | -0.124 (inactive)
COc1cc2c(cc1OC)C(=O)C(CC1CCN(Cc3ccccc3)CC1)C2 (centres undefined) | 49.6% (inactive) and 67.4% (inactive) | 93.5% and 63.1% | 1.07 (inactive) | 1.98% (inactive) | 1.44% (inactive) | 1.04 (inactive) |  | -1% (inactive) | -0.2% | 1.25% (inactive) | 22.6% (inactive) | 17.7% (inactive) | 6.3% (inactive) | 49.6% (inactive) | 69.8% (active) | 38.5% (inactive) | 0.0126 (inactive)
CCCN1CCCC[C@H]1C(=O)Nc1c(C)cccc1C | 68.8% (inactive) | 69.6% | 0.98 (inactive) | -5.46% (inactive) | -2.76% (inactive) | 0.92 (inactive) |  | 0.3% (inactive) | -1.3% | 31% (active) | -8% (inactive) | -2.1% (inactive) | 3.3% (inactive) | 3.1% (inactive) | -17% (inactive) | 6.9% (inactive) | 0.543 (inactive)
CC(=O)Oc1ccccc1C(=O)Nc1ncc([N+](=O)[O-])s1 | 0.07% (inactive) | 55.1% | 1 (inactive) | 2.77% (inactive) | 4.52% (inactive) | 1 (inactive) |  | 13.9% (inactive) | 2% | -1.8% (inactive) | 106% (active) | 110% (active) | 2.9% (inactive) | 107% (active) | 120% (active) | 95.2% (active) | -0.0903 (inactive)
O=c1c(-c2ccccc2)c1-c1ccccc1 | 7.97% (inactive) | 65.5% | 0.98 (inactive) | -0.4% (inactive) | 1.44% (inactive) | 0.79 (active) |  | 40.6% (active) | 22.6% | 0.3% (inactive) | 41.9% (inactive) | 103% (active) | -2.9% (inactive) | 64.4% (active) | 106% (active) | 64.3% (active) | -0.326 (inactive)
N#Cc1ccc(C(c2ccc(C#N)cc2)n2cncn2)cc1 | 127% (inactive) and 107% (inactive) and 48.7% (inactive) | 71.5% and 77.2% and 128% | 1 (inactive) | 2.77% (inactive) | -1.64% (inactive) | 0.97 (inactive) |  | -1.6% (inactive) | 0% | 0.6% (inactive) | -9.1% (inactive) | -17.6% (inactive) | -2.1% (inactive) | 9.8% (inactive) | -2.1% (inactive) | -3.3% (inactive) | -0.196 (inactive)
Cc1ccsc1C(=CCCN1CCC[C@@H](C(=O)O)C1)c1sccc1C | 111% (inactive) | 71.9% | 0.99 (inactive) | -2.77% (inactive) | 3.75% (inactive) | 0.96 (inactive) |  | 1.8% (inactive) | 0.9% | 0.1% (inactive) | -15.1% (inactive) | -6.2% (inactive) | 2.2% (inactive) | 25% (inactive) | -16.3% (inactive) | 2.5% (inactive) | 1.77 (inactive)
Cc1nc2n(c(=O)c1CCN1CCC(c3noc4cc(F)ccc34)CC1)CCCC2 | 83.8% (inactive) and 28.6% (inactive) and 49.1% (inactive) | 76.9% and 60.3% and 97.5% | 1.05 (inactive) | 3.56% (inactive) | 2.21% (inactive) | 1.02 (inactive) |  | 4.2% (inactive) | 4.4% | 2.5% (inactive) | 5.9% (inactive) | 24.9% (inactive) | 2.3% (inactive) | 24.2% (inactive) | 41.5% (inactive) | 10.7% (inactive) | -1.5 (inactive)
